# Legend:
# [1] = tested on: Human papillomavirus type 1a protein E7 (residues 44-93); assay: HPV1a E7 fragment binders on microarrays, primary screen, biochemical, small-molecule microarray, residues 44-93, 635 nm fluorescence (AID 1108); conditions: small-molecule microarray binding, fluorescence 635 nm; higher = more signal;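 also: E7 fragment applied at 1 µg/mL in TBST for 1 h at 4 C; score combines spot fluorescence with its signal to noise ratio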
# [2] = modulators of HCV replicon luciferase signal, primary screen, HCV replication inhibitor project, Huh7 cells, luciferase reporter (AID 1109); conditions: 48 h, higher = more signal;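 also: huh7 hepatoma cells harbouring a luciferase neomycin HCV replicon reporter; luciferase luminescence as measure of HCV replicon replication; test concentration not given here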
# [3] = molecular target: Left-right determination factor 2 (Homo sapiens) (UniProt O00292); assay: LEFTY2 binders on small-molecule microarrays, primary screen, biochemical, small-molecule microarray, 635 nm fluorescence scan (AID 1110); conditions: LEFTY2 binding, higher = more signal
# [4] = molecular target: Calmodulin-1 (Homo sapiens) (UniProt P0DP23); assay: CALM1 binders on microarrays, EGTA buffer, profiling panel, biochemical, small-molecule microarray, Cy5-labelled CALM1 (AID 1111); conditions: Cy5-CALM1 binding fluorescence, higher = more signal;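 also: labelled calmodulin applied in Tris saline Tween buffer holding calcium plus EGTA and DTT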
# [5] = molecular target: Calmodulin-1 (Homo sapiens) (UniProt P0DP23); assay: calcium-bound CALM1 binders on microarrays, profiling panel, artefact control for SMM control-protein annotation, biochemical, small-molecule microarray, Cy5-labelled CALM1, plus calcium (AID 1112); conditions: Cy5-CALM1 binding fluorescence, higher = more signal;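 also: score merges spot fluorescence with signal to noise from triplicate slides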
# [6] = small-molecule microarray binders of probe aWnt5a, primary screen, biochemical, biotinylated probe, 635/667 nm fluorescence (AID 1113); conditions: higher = more signal;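 also: score merges 667 nm fluorescence intensity with signal-to-noise per printed feature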
# [7] = small-molecule microarray binders of probe aShh, primary screen, biochemical, biotinylated probe, 635/667 nm fluorescence (AID 1114); conditions: higher = more signal;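 also: probe is biotin-labelled aShh protein from a stem cell growth factor screen; measures binding of labelled protein to compounds printed on the slide; score merges feature fluorescence at 667 nm with signal-to-noise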
# [8] = small-molecule microarray binders of probe aNog, primary screen, biochemical, biotinylated probe, 635/667 nm fluorescence (AID 1115); conditions: higher = more signal;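 also: probe is biotinylated aNog protein used at 0.15 µg/mL for 1 h at 4 C; z-score combines 667 nm fluorescence of each spot with its signal to noise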
# [9] = molecular target: Torsin-1A-interacting protein 1 (Homo sapiens) (UniProt Q5JTV8); assay: LAP1 binders from COS7 cell lysate, primary screen, small-molecule microarray, 635/667 nm fluorescence (AID 1116); conditions: COS7-hLAP1 lysate binding, 635 nm fluorescence, higher = more signal
# [10] = molecular target: Alpha-bungarotoxin (Bungarus multicinctus) (UniProt P60615); assay: alpha-bungarotoxin binders on microarray, profiling panel, artefact control for SMM control protein annotation, biochemical, small-molecule microarray, Alexa647 label, 635/667 nm fluorescence (AID 1117); conditions: alpha-BTX-A647 binding fluorescence, higher = more signal
# Sequence of Alpha-bungarotoxin (Bungarus multicinctus) (P60615 whole entry, looked up): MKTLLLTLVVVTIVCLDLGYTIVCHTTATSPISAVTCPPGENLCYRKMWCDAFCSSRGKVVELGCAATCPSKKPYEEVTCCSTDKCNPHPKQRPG
# Sequence of Torsin-1A-interacting protein 1 (Homo sapiens) (Q5JTV8 whole entry, looked up): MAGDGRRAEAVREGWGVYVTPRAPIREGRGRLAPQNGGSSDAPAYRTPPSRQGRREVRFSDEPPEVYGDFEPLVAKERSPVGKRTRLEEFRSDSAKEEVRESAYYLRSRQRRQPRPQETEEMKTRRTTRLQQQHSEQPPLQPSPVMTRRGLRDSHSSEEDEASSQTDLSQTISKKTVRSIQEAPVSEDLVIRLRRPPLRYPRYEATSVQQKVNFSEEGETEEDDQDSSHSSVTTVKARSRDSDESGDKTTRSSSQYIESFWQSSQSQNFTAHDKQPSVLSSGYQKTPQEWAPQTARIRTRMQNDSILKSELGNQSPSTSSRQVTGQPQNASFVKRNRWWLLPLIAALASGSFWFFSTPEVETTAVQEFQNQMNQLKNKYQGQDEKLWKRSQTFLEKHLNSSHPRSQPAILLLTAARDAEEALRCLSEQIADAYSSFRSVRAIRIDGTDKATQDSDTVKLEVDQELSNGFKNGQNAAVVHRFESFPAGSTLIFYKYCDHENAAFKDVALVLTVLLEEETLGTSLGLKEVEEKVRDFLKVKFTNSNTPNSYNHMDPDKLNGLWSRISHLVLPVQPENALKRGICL
# Sequence of Left-right determination factor 2 (Homo sapiens) (O00292 whole entry, looked up): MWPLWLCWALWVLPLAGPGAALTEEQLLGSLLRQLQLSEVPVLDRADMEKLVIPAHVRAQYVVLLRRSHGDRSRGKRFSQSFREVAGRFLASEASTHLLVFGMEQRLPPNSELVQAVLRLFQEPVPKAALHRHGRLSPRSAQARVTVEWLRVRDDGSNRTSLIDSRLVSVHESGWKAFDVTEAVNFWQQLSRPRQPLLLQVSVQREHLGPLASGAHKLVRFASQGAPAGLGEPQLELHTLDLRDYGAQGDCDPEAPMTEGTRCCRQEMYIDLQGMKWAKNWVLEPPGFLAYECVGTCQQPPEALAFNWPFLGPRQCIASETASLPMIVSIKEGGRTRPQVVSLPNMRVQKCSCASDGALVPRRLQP
SMILES,composite z-score [1],z-score [2],composite z-score [3],composite z-score [4],composite z-score [5],composite z-score [6],composite z-score [7],composite z-score [8],composite z-score [9],composite z-score [10]
O=C1C[C@@](C(=O)NCC(F)(F)F)(c2ccc([N+](=O)[O-])cc2)[C@@H](c2ccc(CO)cc2I)N1CC12CC3CC(CC(C3)C1)C2,1.31,-3.3,0.0604,0.595,0.149,-0.0843,-0.314,-0.229,0.349,1.23
COCCOC(=O)N1C(=O)[C@@]2(c3cc(C#CCNC(N)=O)ccc31)[C@H](c1ccc(O)cc1)N1[C@H](c3ccccc3)[C@H](c3ccccc3)OC(=O)[C@H]1[C@@H]2C(=O)N1CCc2cc(OC)c(OC)cc2C1,1.31,-0.281,0.266,0.111,0.118,0.586,-0.167,-0.25,0.712,0.857
CCCC1(C(=O)OC)C=C2C(=C(C(C)C)C(=O)C2C)CN1 (stereo not given),-0.311,-0.808,-0.557,0.312,0.771,0.0375,0.381,0.658,2.29,-0.593
CN1C2C=C(c3ccc(CO)cc3)C(C3C(=O)N(C(N)=O)C(=O)C32)C1C1CC1 (stereo not given),0.249,-0.31,-0.423,-0.273,-0.915,-0.176,-0.229,-0.226,0.192,0.334
O=C1O[C@H](c2ccccc2)[C@H](c2ccccc2)N2[C@H]1[C@@H](C(=O)N1CCN(c3ncccn3)CC1)[C@]1(C(=O)Nc3ccc(C#CC4(O)CCCCCC4)cc31)[C@H]2c1ccc(O)cc1,1.07,-0.317,0.15,1.14,0.792,-0.0037,0.106,-0.0496,0.679,2.18
COc1cccc(C)c1NC(=O)O[C@H]1[C@H](OC(=O)Nc2ccccc2)[C@@H](OC(=O)Nc2ccccc2)[C@@H](OC)O[C@@H]1CO,1.52,-2.72,0.508,1.13,-0.271,0.0321,0.157,0.0023,2.17,1.31
O=C1OC[C@@H](c2ccccc2)n2cc(/C=C/c3ccccc3)cc21,0.06,-0.18,-0.623,-0.638,-1.27,-0.197,-0.0709,-0.367,-0.948,0.45
COc1cccc(C)c1NC(=O)O[C@H]1[C@H](OC(=O)Nc2ccccc2-c2ccccc2)[C@@H](OC(=O)Nc2ccccc2-c2ccccc2)[C@@H](OC)O[C@@H]1CO,1.52,-3.72,0.49,1.75,-0.136,-0.0325,-0.0211,1.08,0.809,0.949
COCCOC(=O)N1C(=O)[C@@]2(c3cc(C#CCC(C(=O)OC)C(=O)OC)ccc31)[C@H](c1ccc(O)cc1)N1[C@H](c3ccccc3)[C@H](c3ccccc3)OC(=O)[C@H]1[C@@H]2C(=O)N1CCc2cc(OC)c(OC)cc2C1,0.438,-0.284,1.04,0.505,0.781,0.0215,0.0898,-0.366,1.54,1.36
[N-]=[N+]=NCc1ccccc1[C@H]1OC(c2ccc(OCCCO)cc2)=N[C@@]1(CCS(=O)(=O)c1ccccc1)C(=O)NCCN1CCOCC1,1.49,-0.233,0.0744,1.39,0.593,0.143,-0.107,-0.612,1.06,1.3
COC(=O)[C@@]1(Cc2ccc(OC)cc2)[C@H]2c3cc(C(=O)N(C)C)n(Cc4c(CO)[nH]cc(C)c4=O)c3C[C@H]2CN1C(=O)c1ccccc1,0.784,-1.37,-0.0944,1.1,0.351,0.302,0.04,-0.211,0.376,0.302
CC[C@@H](O[Si](C#C[Si](C(C)C)(C(C)C)C(C)C)(C(C)C)C(C)C)c1cn([C@H](CO)Cc2ccccc2)nn1,1.02,-0.126,0.498,0.229,-0.24,-0.148,-0.0769,0.184,0.739,0.167
CC(C)C(=C=CC[C@H](O)c1cccc(OCCO)c1)C[C@H](O)c1ccccn1,0.106,-0.423,-0.256,-0.356,-0.78,-0.096,-0.289,-0.147,-0.334,-0.579
C=C(/C=C\CNS(=O)(=O)c1ccc(C)cc1)[C@H](O)[C@H]1CCCN1S(=O)(=O)c1ccccc1[N+](=O)[O-],-0.251,-3.55,0.318,-0.337,-0.477,-0.0405,-0.138,-0.219,0.612,0.293
CCOC(=O)C1=C[C@@H](C(C)(C)C)N(S(=O)(=O)c2ccc(C)cc2)[C@H]1c1ccc(OC)cc1,1.34,-2.36,0.535,1.49,0.577,0.0279,0.216,-0.397,1.97,1.14
COC(=O)[C@@]1(Cc2ccc(F)cc2)[C@H]2c3cc(C(=O)N(C)C)n(Cc4ccc(C(F)(F)F)nc4)c3C[C@H]2CN1C(=O)c1ccccc1,1.38,-2.42,0.22,2.27,0.789,0.15,0.25,-0.235,0.0971,0.922
COc1ccc(C#Cc2ccc3c(c2)[C@]2(C(=O)N3)[C@H](c3ccccc3OCCO)N3[C@H](c4ccccc4)[C@H](c4ccccc4)OC(=O)[C@H]3[C@@H]2C(=O)NC[C@H](O)c2ccccc2)cc1,1.32,-2.93,1.02,1.11,-0.127,-0.0846,-0.16,-0.479,1.01,1.26
C=CCNC(=O)[C@@H]1[C@H]2C(=O)O[C@H](c3ccccc3)[C@H](c3ccccc3)N2[C@H](c2ccc(OCCO)cc2)[C@@]12C(=O)Nc1ccc(C#CC3=CCCCC3)cc12,0.0834,-2.53,0.413,1.62,0.107,-0.012,0.103,0.843,0.803,2.23
CCOC(=O)C[C@H]1[C@H](OC(=O)c2ccc(-c3ccccc3)cc2)[C@@H](NC(=O)c2ccc(-c3ccccc3)cc2)c2cc(OCCCO)ccc2N1C(=O)c1ccccc1,1.01,-1.22,0.71,1.1,0.912,-0.0721,0.0278,0.412,0.322,1.14
CC(C)C[C@@H]1NC(=O)[C@@H]2C[C@H](C(=O)NCCCCCNC(=O)CS)[C@H](c3ccc(O)cc3)N2C1=O,1.37,2.04,0.104,1.18,0.194,-0.12,0.0637,-0.12,0.097,0.136
COCCOC(=O)N1C(=O)[C@@]2(c3cc(C#CC4=CCCCC4)ccc31)[C@H](c1ccc(O)cc1)N1[C@H](c3ccccc3)[C@H](c3ccccc3)OC(=O)[C@H]1[C@@H]2C(=O)N1CCc2cc(OC)c(OC)cc2C1,1.06,-0.993,-0.231,1.12,0.516,-0.0332,0.0796,0.453,2.23,0.924
COC(=O)[C@@]1(Cc2ccc(F)cc2)[C@H]2c3cc(C(=O)N(C)C)n(Cc4ccsc4Br)c3C[C@H]2CN1C(=O)c1ccccc1,-0.468,-0.787,0.648,2.16,0.981,1.37,2.15,-0.0209,1.53,0.427

# — PubChem BioAssay
